{"source": "ChEMBL document CHEMBL4513216", "about": "“Probing the Open Global Health Chemical Diversity Library for Multistage-Active Starting Points for Next-Generation Antimalarials” (ACS Infect Dis, 2020)", "note": "The whole screen tested about 68,000 compounds, of which about 2,700 (4%) showed an effect of 50% or more. Many of the other results were omitted from the sample, so strong results are more common in it than they were.", "data": [{"system": "Plasmodium berghei", "assay": "Screen against P. berghei liver stage (PbLuc), transformed with Luciferase, at 2uM", "format": "functional, HepG2", "conditions": "tested at 2 uM", "units": {"INHIBITION": "%"}, "values": [{"smiles": "O=C(Nc1cnccn1)[C@@H]1C[C@H]2OCC[C@H]2N(Cc2ccsc2)C1", "INHIBITION": 59.52}, {"smiles": "Cc1noc(C)c1C(=O)N1Cc2ncn(C)c2C(COCC(C)C)C1", "note": "(configuration not stated)", "INHIBITION": 25.92}, {"smiles": "CNc1ncc(CN(C)C(=O)CCc2[nH]nc3c2CCCC3)cn1", "INHIBITION": 50.57}, {"smiles": "COc1ccc(C2(C(=O)N3C[C@@H](C(=O)O)[C@H](C(C)C)C3)CC2)cc1", "INHIBITION": 17.2}, {"smiles": "Cc1noc(-c2ccc(N3CCC(C(=O)N4CCCC4)CC3)nc2)n1", "INHIBITION": 51.96}, {"smiles": "CCOc1cc(CN(C)CCC(=O)OC)ccc1OC(F)F", "INHIBITION": 14.96}, {"smiles": "CCc1noc(CS(=O)(=O)Cc2ccccc2C)n1", "INHIBITION": 30.59}, {"smiles": "COc1ccc(-n2cc3nc(N4CCCC4)[nH]cc-3c2=O)cc1Cl", "INHIBITION": 26.03}, {"smiles": "Cc1nc(C2CCCN(C(=O)c3ccc(S(C)(=O)=O)cc3)C2)no1", "note": "(configuration not stated)", "INHIBITION": -6.56}, {"smiles": "CCCC(=O)N(CCCN1CCOCC1)c1nc2c(C)c(C)ccc2s1", "INHIBITION": -3.67}, {"smiles": "Cc1nc(COC[C@]23COC[C@H]2CN(Cc2ccoc2)C3)cs1", "INHIBITION": 18.57}, {"smiles": "CC(=O)N[C@H]1CCO[C@@H](c2cccc(NC(=O)Cc3ccccc3)c2)C1", "INHIBITION": 0.93}, {"smiles": "NC(=O)CSCC(=O)NCC1CCCC1", "INHIBITION": 60.79}, {"smiles": "Cc1cccc(C(=O)N2CC(Cc3nccc4ccn(C)c34)C2)n1", "INHIBITION": -25.33}, {"smiles": "O=C(Cc1ccc(CO)cc1)N1CCN(c2ccccc2Cl)C(=O)C1", "INHIBITION": 47.76}, {"smiles": "Cn1cc(C2CCCN2C(=O)COCCc2ccccc2)cn1", "note": "(configuration not stated)", "INHIBITION": 50.76}, {"smiles": "Cc1cccc2c1ccn2CC(=O)NC[C@@H]1CCCN2CCCC[C@H]12", "INHIBITION": -7.52}, {"smiles": "CCc1csc(CCNC(=O)CC2CCN(C(C)C)CC2)n1", "INHIBITION": -2.5}, {"smiles": "Cc1nc(-c2ccco2)ccc1C(=O)NCCCN1CCOCC1", "INHIBITION": -48.23}, {"smiles": "CN(Cc1cnn(C)c1)C1CCCN(Cc2noc(C3CC3)n2)C1", "note": "(configuration not stated)", "INHIBITION": 22.75}, {"smiles": "CC(C)CNC(=O)c1ccc(NC(=O)NC(C)c2ccccn2)cc1", "note": "(configuration not stated)", "INHIBITION": -17.17}, {"smiles": "N#Cc1c(N)nc2c(c1-c1c[nH]nc1C1CCCCC1)COCC2", "INHIBITION": -64.94}, {"smiles": "CC(C)NC(=O)N1Cc2nccn2CC(COc2cccnc2)C1", "note": "(configuration not stated)", "INHIBITION": 27.08}, {"smiles": "Cc1occc1C(=O)N1CCC2(CCCN(Cc3nccs3)C2)C1", "note": "(configuration not stated)", "INHIBITION": 50.61}, {"smiles": "Cc1ccc2c(c1)c(CNC(=O)C1CCCN(CC(N)=O)C1)nn2C", "note": "(configuration not stated)", "INHIBITION": -1.87}, {"smiles": "Cc1nc[nH]c1C(=O)N1CCCC2(CN(C)C(=O)O2)C1", "note": "(configuration not stated)", "INHIBITION": 1.06}, {"smiles": "CC(=O)N1CC2(CCCCN2Cc2ccc(Cl)cc2)Cc2ccccc21", "note": "(configuration not stated)", "INHIBITION": -31.86}, {"smiles": "Cc1ccc(-c2nc(CN3CCn4c(C)nnc4C3)cs2)o1", "INHIBITION": 42.58}, {"smiles": "CC(C)NC(=O)N1CCC2(CCC(=O)N2CCN(C)C)CC1", "INHIBITION": 16.12}, {"smiles": "COCCOCCC(=O)Nc1c(-c2ccc(F)cc2)ncn1C", "INHIBITION": 35.68}, {"smiles": "N#Cc1cccnc1N1CCCN(C(=O)CCc2nccs2)CC1", "INHIBITION": -71.75}, {"smiles": "Cc1csc(NC(=O)CN(C)CC2CCCN2c2cccnn2)n1", "note": "(configuration not stated)", "INHIBITION": 9.17}, {"smiles": "c1cc(-c2noc([C@@H]3CCCN3CC3CC3)n2)cc(N2CCCC2)n1", "INHIBITION": 74.33}, {"smiles": "CSC1(CNC(=O)NC(C)c2ccc(F)cc2)CCOCC1", "note": "(configuration not stated)", "INHIBITION": 51.43}, {"smiles": "Cc1ccc(NC2CCN(C(=O)c3nccc4ccccc34)CC2)nn1", "INHIBITION": -27.5}, {"smiles": "CC1CCN(CCNC(=O)c2cncnc2C(C)C)CC1", "INHIBITION": 25.35}, {"smiles": "CNC(=O)c1cc2c(nc1N(C)C)CCN(c1ncc(C)cn1)CC2", "INHIBITION": -37.2}, {"smiles": "CNC(=O)CCN(C)CC1(c2ccc(Br)cc2)CC1", "INHIBITION": -43.52}, {"smiles": "CCn1nc(C)c(C(C)NC(=O)c2cccc(NCC(=O)O)c2)c1C", "note": "(configuration not stated)", "INHIBITION": -6.64}, {"smiles": "Cc1nc(CN2CCCn3c(nc(Cn4cncn4)cc3=O)C2)cs1", "INHIBITION": 37.6}, {"smiles": "CCC(CO)NCc1ccc(-c2ccccc2)o1", "note": "(configuration not stated)", "INHIBITION": 12.02}, {"smiles": "CCCN1CCC(CC(=O)N2CCC(C(O)c3nccn3C)CC2)CC1", "note": "(configuration not stated)", "INHIBITION": 51.19}, {"smiles": "CC1CCC(O)(CN2CCN(CCNC(=O)C3CCC3)CC2)CC1", "note": "(configuration not stated)", "INHIBITION": -81.41}, {"smiles": "CCC[C@@H]1CN(Cc2cnc(-c3cccs3)nc2)C[C@H]1C(=O)O", "INHIBITION": -9.03}, {"smiles": "CC1CCc2nc(O)c(C(=O)NCCc3cccs3)cc2C1", "note": "(configuration not stated)", "INHIBITION": 53.61}, {"smiles": "Cn1cc(C(=O)N[C@@H]2CN(Cc3ccoc3)[C@@H]3CCCO[C@@H]32)cn1", "INHIBITION": -6.61}, {"smiles": "COc1cccc(F)c1C(C)NC(=O)NCc1ccnc(C)n1", "note": "(configuration not stated)", "INHIBITION": -38.35}, {"smiles": "O=C1NCCN1CCNc1cc(-c2ccccc2)nc2ccnn12", "INHIBITION": -8.8}, {"smiles": "O=C(CCCn1cncn1)N1CCC2(CCCN(CC3CC3)C2=O)C1", "note": "(configuration not stated)", "INHIBITION": 23.19}, {"smiles": "CCc1nnc(SC2CCCN(c3cnn(C)c3)C2=O)n1C", "note": "(configuration not stated)", "INHIBITION": 11.87}, {"smiles": "CS(=O)(=O)N1C[C@H]2CN(CC3CC3)C(=O)[C@H]2C1", "INHIBITION": -30.69}, {"smiles": "Cc1cc(C)c2[nH]c(=O)c(CN3CCCC4(C3)CN(C)C(=O)O4)cc2c1", "note": "(configuration not stated)", "INHIBITION": 15.08}]}]}
